From PubChem BioAssay (Tox21)
Results filed as inconclusive are left out. The source made the active and inactive calls. Unless noted, the call rests on the fitted dose curve; in most records, active means well fitted curve in the direction sought with a large enough effect in the repeat runs; inconclusive means weak or mixed curves; inactive means no such curve, though single readings can be large; an effect the other way counts as inactive or inconclusive.

Key:
[1] = qHTS assay to identify small molecule agonists of the sonic hedgehog signaling (Shh) pathway (AID 1259368; calls by dose curve;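 further: NIH/3T3-derived 3T3Gli1-Luc cells carrying a stable Gli1-driven firefly luciferase reporter; series mostly up to about 92 µM; nearly all actives have a fitted effect of over 15% in size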)
Method in brief: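 NIH/3T3-derived 3T3Gli1-Luc cells with stably integrated Gli1-driven firefly luciferase, 2,000 cells/well, compounds added after 4 hr. Incubated 24 hr at 37C, 5% CO2; luminescence read after 30 min with luciferase reagent at room temperature.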

[2] = qHTS assay to identify small molecule antagonists of the sonic hedgehog signaling (Shh) pathway (AID 1259369; calls by dose curve; further: nearly all actives have a fitted effect of over 45% in size)
Method in brief: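 NIH/3T3-derived Gli1-Luc reporter cells plated 4 h, dosed with compound, then stimulated with conditioned medium for 24 h at 37 C. Firefly luciferase luminescence read after 30 min with detection reagent at room temperature.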

[3] = molecular target: Estrogen receptor beta (Homo sapiens) (UniProt Q92731); test: qHTS assay to identify small molecule agonists of the estrogen receptor beta (ER-beta) signaling pathway (AID 1259377; active means well fitted activation curve with a large enough effect in the signal ratio in the repeat runs, not every such curve was filed as active; the % refers to the signal ratio)
Chain of Estrogen receptor beta (Homo sapiens) (Q92731 whole entry, looked up): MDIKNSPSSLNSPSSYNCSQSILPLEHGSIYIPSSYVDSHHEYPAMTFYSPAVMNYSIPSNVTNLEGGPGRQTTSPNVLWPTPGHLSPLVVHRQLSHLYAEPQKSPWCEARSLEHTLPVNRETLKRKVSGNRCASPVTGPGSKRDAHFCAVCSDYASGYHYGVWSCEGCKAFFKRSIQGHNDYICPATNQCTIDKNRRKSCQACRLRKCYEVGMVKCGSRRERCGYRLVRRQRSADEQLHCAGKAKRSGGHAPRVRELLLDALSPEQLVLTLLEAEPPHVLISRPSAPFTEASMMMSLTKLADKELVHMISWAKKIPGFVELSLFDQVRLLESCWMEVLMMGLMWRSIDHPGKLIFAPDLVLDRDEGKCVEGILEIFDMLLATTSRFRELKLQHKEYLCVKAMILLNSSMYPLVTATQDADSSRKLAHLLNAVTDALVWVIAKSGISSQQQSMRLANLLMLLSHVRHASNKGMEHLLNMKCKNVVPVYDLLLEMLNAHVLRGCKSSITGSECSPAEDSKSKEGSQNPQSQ
Method in brief: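 In HEK293T cells bearing a UAS-beta-lactamase reporter under ER-beta control, DMSO-delivered compounds were incubated for 16 hr at 37C. Activity was detected as fluorescence 2 hours after LiveBLAzer B/G FRET substrate addition.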

[4] = molecular target: Estrogen receptor beta (Homo sapiens) (UniProt Q92731); test: qHTS assay to identify small molecule antagonists of the estrogen receptor beta (ER-beta) signaling pathway (AID 1259378; active means well fitted inhibition curve with a large enough effect in the signal ratio in the repeat runs, not every such curve was filed as active; the % refers to the signal ratio)
Method in brief: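 Antagonist mode: compounds added to beta-lactamase reporter HEK293T ER-beta-UAS cells stimulated with E2 (1nM final), 16 hr at 37C. LiveBLAzer B/G FRET substrate, 2 hours room temperature, fluorescence read-out.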

[5] = qHTS assay to identify small molecule agonists of the androgen receptor (AR) signaling pathway in the presence of an antagonist - cell viability counter screen (AID 1259379);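 further: MDA-kb2 human breast cancer cells carrying an MMTV luciferase reporter; series mostly up to about 92 µM; nearly all actives have a fitted effect of over 25% in size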
Method in brief: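 MDA-kb2 cells (MMTV-luciferase, AR/GR), 3,000/well, 5 h attachment, then 3.0 µM nilutamide (final) and compounds at 15 concentrations. Viability by CellTiter-Fluor fluorescence after 16 h at 37 °C, 0% CO2, in the reporter wells.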

[6] = qHTS assay to identify small molecule agonists of the estrogen receptor beta (ER-beta) signaling pathway - cell viability counter screen (AID 1259380); further: nearly all actives have a fitted effect of over 30% in size
Method in brief: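 ER-beta-UAS-bla HEK293T cells in medium with 2% charcoal-stripped FBS, pre-incubated 6 hr, then treated 16 hr at 37C. Cytotoxicity read in the same wells by CellTiter-Glo luminescence after 30 min at room temperature.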

[7] = molecular target: Androgen receptor (Homo sapiens) (UniProt P10275); test: qHTS assay to identify small molecule agonists of the androgen receptor (AR) signaling pathway in the presence of an antagonist (AID 1259381; calls by dose curve; further: nearly all actives have a fitted effect of over 15% in size)
Chain of Androgen receptor (Homo sapiens) (P10275 whole entry, looked up): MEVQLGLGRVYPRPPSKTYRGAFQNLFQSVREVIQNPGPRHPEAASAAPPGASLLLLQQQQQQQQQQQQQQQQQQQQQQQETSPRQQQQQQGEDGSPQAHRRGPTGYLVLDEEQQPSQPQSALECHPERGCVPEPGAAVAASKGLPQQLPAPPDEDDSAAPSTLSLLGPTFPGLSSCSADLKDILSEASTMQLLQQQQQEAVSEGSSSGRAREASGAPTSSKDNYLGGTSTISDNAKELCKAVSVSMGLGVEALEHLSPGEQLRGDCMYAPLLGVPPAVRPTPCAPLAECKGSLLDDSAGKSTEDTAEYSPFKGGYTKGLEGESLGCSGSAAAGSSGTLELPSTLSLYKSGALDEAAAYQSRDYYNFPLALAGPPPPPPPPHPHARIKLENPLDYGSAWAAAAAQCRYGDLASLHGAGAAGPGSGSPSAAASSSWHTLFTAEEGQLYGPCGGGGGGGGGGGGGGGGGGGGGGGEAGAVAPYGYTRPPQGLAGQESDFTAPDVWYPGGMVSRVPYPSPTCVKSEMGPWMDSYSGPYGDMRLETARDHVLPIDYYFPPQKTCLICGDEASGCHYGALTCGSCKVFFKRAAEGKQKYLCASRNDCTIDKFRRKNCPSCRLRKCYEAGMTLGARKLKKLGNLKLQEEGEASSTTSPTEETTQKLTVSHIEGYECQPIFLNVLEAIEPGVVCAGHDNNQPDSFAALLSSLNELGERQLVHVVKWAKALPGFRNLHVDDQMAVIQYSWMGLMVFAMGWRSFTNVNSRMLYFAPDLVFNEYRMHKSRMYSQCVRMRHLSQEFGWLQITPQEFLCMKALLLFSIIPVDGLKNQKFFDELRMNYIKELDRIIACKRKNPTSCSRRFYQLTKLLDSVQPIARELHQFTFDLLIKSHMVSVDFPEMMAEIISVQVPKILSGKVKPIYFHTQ
Method in brief: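 MDA-kb2 cells carrying MMTV-luciferase (AR/GR responsive), 3,000 cells/well, co-treated with 3.0 uM nilutamide final. Compounds at 15 concentrations, 16 hr at 37C without CO2. Luciferase luminescence read after 30 min with ONE-Glo.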

[8] = qHTS assay to identify small molecule antagonists of the estrogen receptor beta (ER-beta) signaling pathway - cell viability counter screen (AID 1259382);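 further: HEK293T cells carrying ER-beta-UAS-bla reporter stimulated with estradiol; series mostly up to about 92 µM; nearly all actives have a fitted effect of over 55% in size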
Method in brief: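 ER-beta-UAS-bla HEK293T cells in 2% charcoal-stripped FBS medium, treated with compound plus 1 nM 17-beta-estradiol for 16 h at 37C. Viability read by CellTiter-Glo luminescence after 30 min at room temperature in the same wells.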

[9] = qHTS assay to identify small molecule agonists or antagonists of the thyroid stimulating hormone receptor (TSHR) signaling pathway - wild type cell line counter screen (AID 1259384; calls by dose curve)
Method in brief: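 Counter screen in untransfected Hek293: compounds (15-point titration, triplicate) plus phosphodiesterase inhibitor Ro20-1724 added after 18 h plating; 30 min RT. Intracellular cAMP via competitive d2/cryptate immunoassay, 1 h incubation.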

[10] = molecular target: Thyrotropin receptor (Homo sapiens) (UniProt P16473); test: qHTS assay to identify small molecule antagonists of the thyroid stimulating hormone receptor (TSHR) signaling pathway (AID 1259385; calls by dose curve; further: nearly all actives have a fitted effect of over 20% in size)
Chain of Thyrotropin receptor (Homo sapiens) (P16473 whole entry, looked up): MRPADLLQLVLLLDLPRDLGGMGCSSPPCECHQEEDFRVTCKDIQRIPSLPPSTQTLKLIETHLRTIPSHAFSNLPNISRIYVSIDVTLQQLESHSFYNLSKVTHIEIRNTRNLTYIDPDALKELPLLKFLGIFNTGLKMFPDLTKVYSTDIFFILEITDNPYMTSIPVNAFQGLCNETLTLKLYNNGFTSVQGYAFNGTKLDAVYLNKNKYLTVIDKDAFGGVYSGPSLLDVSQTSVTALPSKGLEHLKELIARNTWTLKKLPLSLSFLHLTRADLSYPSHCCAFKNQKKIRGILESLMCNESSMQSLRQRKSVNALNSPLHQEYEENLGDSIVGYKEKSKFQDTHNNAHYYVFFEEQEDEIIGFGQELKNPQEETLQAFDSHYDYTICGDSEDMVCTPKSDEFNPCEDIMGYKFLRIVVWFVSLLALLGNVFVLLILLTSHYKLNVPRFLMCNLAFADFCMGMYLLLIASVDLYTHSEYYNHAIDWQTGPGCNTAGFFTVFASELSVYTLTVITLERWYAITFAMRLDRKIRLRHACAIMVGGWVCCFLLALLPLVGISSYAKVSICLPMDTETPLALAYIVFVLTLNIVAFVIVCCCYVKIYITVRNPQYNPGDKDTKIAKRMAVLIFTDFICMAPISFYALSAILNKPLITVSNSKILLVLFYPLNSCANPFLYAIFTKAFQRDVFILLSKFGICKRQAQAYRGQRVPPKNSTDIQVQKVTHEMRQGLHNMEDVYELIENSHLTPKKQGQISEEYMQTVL
Method in brief: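 Antagonist mode: compound-treated TSHR-expressing HEK293 cells were stimulated with 1.5 ng/mL TSH (final) in presence of Ro20-1724 for 30 min at RT. HTRF cAMP detection after 1 h; each compound tested at 15 concentrations, triplicate.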

[11] = qHTS assay to identify small molecule agonists of the estrogen receptor alpha (ER-alpha) signaling pathway in the presence of an antagonist - cell viability counter screen (AID 1259386);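 further: series mostly up to about 92 µM; cells exposed to compounds for 22 h at 37 °C before the viability read; nearly all actives have a fitted effect of over 30% in size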
Method in brief: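 Cell viability in VM7Luc4E2 cells (endogenous full-length ER-alpha) measured by CellTiter-Fluor fluorescence in the same wells as the luciferase screen. Cells pre-cultured 5 days in charcoal-stripped serum, then treated 22 h with compounds at 15 concentrations plus 10.0nM ICI-182,780.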

[12] = molecular target: Progesterone receptor (Homo sapiens) (UniProt P06401); test: qHTS assay to identify small molecule agonists of the progesterone receptor (PR) signaling pathway (AID 1346784; calls by dose curve; further: nearly all actives have a fitted effect of over 30% in size)
Chain of Progesterone receptor (Homo sapiens) (P06401 whole entry, looked up): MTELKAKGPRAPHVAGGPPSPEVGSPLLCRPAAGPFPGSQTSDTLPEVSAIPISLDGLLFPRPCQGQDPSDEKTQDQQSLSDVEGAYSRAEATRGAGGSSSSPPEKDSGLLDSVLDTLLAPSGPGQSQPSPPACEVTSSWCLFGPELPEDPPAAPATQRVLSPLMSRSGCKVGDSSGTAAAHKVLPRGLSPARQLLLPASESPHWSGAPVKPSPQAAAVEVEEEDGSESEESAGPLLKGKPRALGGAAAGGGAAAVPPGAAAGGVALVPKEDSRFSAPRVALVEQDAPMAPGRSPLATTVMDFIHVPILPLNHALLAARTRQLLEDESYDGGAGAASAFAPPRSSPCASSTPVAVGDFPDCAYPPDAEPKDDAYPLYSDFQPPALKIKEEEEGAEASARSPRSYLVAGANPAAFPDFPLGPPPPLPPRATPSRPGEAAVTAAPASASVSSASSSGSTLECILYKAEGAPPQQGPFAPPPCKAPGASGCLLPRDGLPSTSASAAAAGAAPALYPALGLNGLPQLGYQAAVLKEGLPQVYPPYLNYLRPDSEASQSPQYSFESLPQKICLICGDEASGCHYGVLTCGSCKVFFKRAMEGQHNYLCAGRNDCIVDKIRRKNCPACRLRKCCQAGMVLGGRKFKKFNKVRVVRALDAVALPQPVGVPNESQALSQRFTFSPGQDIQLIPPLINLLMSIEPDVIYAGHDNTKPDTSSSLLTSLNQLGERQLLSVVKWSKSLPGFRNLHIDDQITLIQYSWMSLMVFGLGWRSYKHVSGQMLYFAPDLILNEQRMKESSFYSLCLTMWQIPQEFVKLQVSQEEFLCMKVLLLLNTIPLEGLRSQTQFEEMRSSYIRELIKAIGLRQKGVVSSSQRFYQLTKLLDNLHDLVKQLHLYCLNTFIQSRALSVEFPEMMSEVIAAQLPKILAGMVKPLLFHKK
Method in brief: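 Using charcoal-stripped serum (2%) to limit endogenous steroids, PR-UAS-bla HEK 293T cells received compounds for 16 hr at 37C after 6 hr plating; beta-lactamase FRET fluorescence was recorded following 2 hr substrate loading at room temperature.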

[13] = molecular target: Progesterone receptor (Homo sapiens) (UniProt P06401); test: qHTS assay to identify small molecule antagonists of the progesterone receptor (PR) signaling pathway (AID 1346795; active means well fitted inhibition curve with a large enough effect in the signal ratio in the repeat runs, not every such curve was filed as active; the % refers to the signal ratio)
Method in brief: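 Inhibition of R5020-induced (1 nM final) beta-lactamase reporter signal in PR-UAS-bla HEK293T cells was scored by FRET fluorescence after overnight (16 hr) compound treatment.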

[14] = qHTS assay to identify small molecule agonists of the progesterone receptor (PR) signaling pathway - cell viability counter screen (AID 1346799; calls by dose curve; further: nearly all actives have a fitted effect of over 45% in size)
Method in brief: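 Cytotoxicity in PR-bla HEK293T cells: 16 h compound, 37C; CellTiter-Glo added post-FRET read; luminescence after 30 min RT.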

[15] = qHTS assay to identify small molecule antagonists of the TGF-beta/Smad signaling pathway - cell viability counter screen (AID 1346824); further: nearly all actives have a fitted effect of over 50% in size
Method in brief: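 Cytotoxicity counter-screen run in the same wells as the beta-lactamase Smad reporter read: CellTiter-Glo luminescence after 30 min at room temperature. HEK 293T SBE-bla cells had 5 hr compound exposure at 37 C with TGF-beta1 (0.25 ng/mL stock).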

[16] = qHTS assay to identify small molecule agonists of the TGF-beta/Smad signaling pathway - cell viability counter screen (AID 1346829); further: top concentration of the series differs between compounds; nearly all actives have a fitted effect of over 45% in size
Method in brief: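 Cytotoxicity counter screen: CellTiter-Glo luminescence (30 min, room temperature) measured in the SBE-bla HEK 293T reporter wells after 5 hr compound treatment at 37 C and the 2 hr substrate step.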

[17] = molecular target: Thyrotropin-releasing hormone receptor (Homo sapiens) (UniProt P34981); test: qHTS assay to identify small molecule antagonists of the thyrotropin-releasing hormone receptor (TRHR) signaling pathway (AID 1346877; active means well fitted inhibition curve with a large enough effect in the repeat runs, not every such curve was filed as active; further: series mostly up to about 51 µM)
Chain of Thyrotropin-releasing hormone receptor (Homo sapiens) (P34981 whole entry, looked up): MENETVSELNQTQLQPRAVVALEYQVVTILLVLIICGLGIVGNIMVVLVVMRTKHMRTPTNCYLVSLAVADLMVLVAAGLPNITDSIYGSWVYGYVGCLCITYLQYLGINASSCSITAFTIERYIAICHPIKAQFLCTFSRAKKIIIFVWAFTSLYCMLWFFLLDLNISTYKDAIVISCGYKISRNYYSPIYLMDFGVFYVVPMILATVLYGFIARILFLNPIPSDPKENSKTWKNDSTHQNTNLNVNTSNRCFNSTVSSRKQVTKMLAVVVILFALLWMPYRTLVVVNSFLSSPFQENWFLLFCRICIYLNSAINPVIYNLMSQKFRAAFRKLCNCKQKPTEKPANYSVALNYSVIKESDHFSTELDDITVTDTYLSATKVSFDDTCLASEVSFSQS
Method in brief: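 TRHR-expressing HEK293 cells loaded with calcium dye for 2 h at 37 C; compounds pre-incubated 5 min at room temperature before TRH challenge at 1 nM final. Intracellular calcium fluorescence read kinetically for 3 min; 15 concentrations in triplicate.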

[18] = qHTS assay to identify small molecule agonists of the TGF-beta/Smad signaling pathway (AID 1346859; active means well fitted activation curve with a large enough effect in the signal ratio in the repeat runs, not every such curve was filed as active; the % refers to the signal ratio; further: series mostly up to about 77 µM)
Method in brief: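 Stable Smad binding element-beta-lactamase HEK 293T cells; 5 hr compound exposure at 37 C under 5% CO2; 2 hr room-temperature substrate step; fluorescence excited at 405 nm, collected at 460 nm and 530 nm.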

[19] = molecular target: Estrogen receptor (Homo sapiens) (UniProt P03372); test: qHTS assay to identify small molecule agonists of the estrogen receptor alpha (ER-alpha) signaling pathway in the presence of an antagonist (AID 1259383; calls by dose curve; further: top concentration of the series differs between compounds; nearly all actives have a fitted effect of over 15% in size)
Chain of Estrogen receptor (Homo sapiens) (P03372 whole entry, looked up): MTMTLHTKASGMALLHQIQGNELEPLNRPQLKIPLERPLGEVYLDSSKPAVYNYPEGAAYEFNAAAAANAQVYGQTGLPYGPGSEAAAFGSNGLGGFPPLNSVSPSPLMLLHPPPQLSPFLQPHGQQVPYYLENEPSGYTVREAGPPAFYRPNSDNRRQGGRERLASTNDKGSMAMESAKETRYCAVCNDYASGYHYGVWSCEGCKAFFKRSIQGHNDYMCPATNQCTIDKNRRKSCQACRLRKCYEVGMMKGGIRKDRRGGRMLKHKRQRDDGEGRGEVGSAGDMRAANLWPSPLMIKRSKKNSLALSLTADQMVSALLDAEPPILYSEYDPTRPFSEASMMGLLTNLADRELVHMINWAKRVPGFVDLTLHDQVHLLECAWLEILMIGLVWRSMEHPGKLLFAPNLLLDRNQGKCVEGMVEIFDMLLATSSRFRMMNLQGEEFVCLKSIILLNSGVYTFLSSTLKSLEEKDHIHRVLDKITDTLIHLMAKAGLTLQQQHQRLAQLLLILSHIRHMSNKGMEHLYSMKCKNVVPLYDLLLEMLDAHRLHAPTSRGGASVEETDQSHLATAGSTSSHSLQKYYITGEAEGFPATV
Method in brief: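 VM7Luc4E2 cells express endogenous full-length ER-alpha with an ERE-luciferase reporter and were hormone-deprived for 5 days. Compounds at 15 concentrations were added with 10.0nM ICI-182,780 for 22hr at 37C. Luminescence was read with ONE-Glo.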

[20] = qHTS assay to identify small molecule antagonists of the progesterone receptor (PR) signaling pathway - cell viability counter screen (AID 1346798); further: series mostly up to about 92 µM; nearly all actives have a fitted effect of over 50% in size
Method in brief: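 ATP content as viability readout: CellTiter-Glo luminescence, 30 min room temperature, in PR-UAS-bla HEK293T cells after 16 hr compound/R5020 treatment at 37C and 5% CO2.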

Measured: Potency

CC(C)(C)C(=O)CCl
not listed: [18] | [19] | [20]
inactive: all other assays above

O=[N+]([O-])c1cc([As](=O)(O)O)ccc1O
not listed: [7] | [11] | [19] | [20]
inactive: all other assays above

c1ccc2c(c1)CCCC2
not listed: [4] | [18] | [19] | [20]
inactive: all other assays above

CCOC(=O)CC(SP(=O)(OC)OC)C(=O)OCC (stereo not drawn)
not listed: [7] | [18] | [19] | [20]
inactive: all other assays above

FC(F)(F)c1ccc(Cl)cc1
not listed: [7] | [19] | [20]
inactive: all other assays above

Cc1cccc(C)c1NC(=O)CN1CCCC1=O
not listed: [4] | [7] | [9] | [10] | [18]
inactive: all other assays above

CC12CC1(C)C(=O)N(c1cc(Cl)cc(Cl)c1)C2=O (stereo not drawn)
not listed: [4] | [9] | [10] | [13] | [18] | [19]
inactive: all other assays above

Nc1nc(N)nc(NC2CC2)n1
not listed: [7] | [19] | [20]
inactive: all other assays above

CC[N+](=O)[O-]
not listed: [4] | [7] | [17] | [18] | [19]
inactive: all other assays above
